Structures are written as SMILES.

The test concerns LOC_OS01G67340-cb003. The test is described as follows: thermal shift delta Tm vs DMSO control; higher = stronger stabilization (binding). Particulars: 12.5 µM; protein concentration 2 µM. In outline:
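Purified, E. coli-expressed rice kinase domain constructs were tested by differential scanning fluorimetry in 96-well plates: 19.5 μl of 2 μM kinase in 100 mM potassium phosphate pH 7.5, 150 mM NaCl, 10% glycerol, 5 × SYPRO Orange, plus compound in DMSO. Fluorescence was read from 25°C to 95°C at 0.05°C/s. Melting temperatures came from Boltzmann fits, and the shift is the triplicate mean relative to protein with DMSO alone.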
Regarding `COCCNCc1ccc(-c2cc3nccc(Oc4ccc(NC(=O)C5(C(=O)Nc6ccc(F)cc6)CC5)cc4F)c3s2)nc1` [Sitravatinib (MGCD516)], the “thermal shift delta Tm” value is 7.72 °C.
Under `COCC(=O)NC/C=C/c1ccc2ncnc(Nc3ccc(Oc4ccc(C)nc4)c(C)c3)c2c1` stands -0.68 °C; under `O=C(NOC[C@H](O)CO)c1ccc(F)c(F)c1Nc1ccc(I)cc1F`, 0.04 °C.
Under `Cc1cc(Nc2cc(N3CCN(C)CC3)nc(/C=C/c3ccccc3)n2)n[nH]1` stands 0.51 °C.
As to `Nc1nc(N)c2nc(-c3cccc(O)c3)c(-c3cccc(O)c3)nc2n1`, the “thermal shift delta Tm” value was -0.24 °C.
With `Cc1nc(Nc2ncc(C(=O)Nc3c(C)cccc3Cl)s2)cc(N2CCN(CCO)CC2)n1` [Dasatinib], the “thermal shift delta Tm” value was found to be 0.73 °C.
As to `O=C(c1ccc(Nc2nccc(-c3cc4ccccc4s3)n2)cc1)N1CCC(N2CCCC2)CC1` [IKK-16 (IKK Inhibitor VII)], the “thermal shift delta Tm” value came out at 3.52 °C.
In the case of `CC(C)CC(=O)Nc1n[nH]c2c1CN(C(=O)C1CCN(C)CC1)C2(C)C`, the “thermal shift delta Tm” value stood at 0.25 °C.
Take `COc1cc2c(Oc3ccc(NC(=O)C4(C(=O)Nc5ccc(F)cc5)CC4)cc3F)ccnc2cc1OCCCN1CCOCC1`: the “thermal shift delta Tm” value stood at 3.45 °C.
For the molecule `OCCn1cc(-c2cnc3nnn(Cc4ccc5ncccc5c4)c3n2)cn1`, the “thermal shift delta Tm” value is -0.64 °C.
Take `CC(C)(C)c1nc(-c2ccc(NC(=O)Nc3cccc(C(F)(F)F)c3)c3ccccc23)c2c(N)nccn12` [kira6]: the “thermal shift delta Tm” value came to 8.45 °C.
For `COc1ccc(-c2ccc3ncc4c(c3c2)n(-c2ccc(N3CCNCC3)c(C(F)(F)F)c2)c(=O)n4C)cn1` the value was 1.43 °C.
Take `FC(F)(F)c1ccc(CNc2ccc(Cc3c[nH]c4ncc(Cl)cc34)cn2)cn1` [Pexidartinib (PLX3397)]: the “thermal shift delta Tm” value came to 3.78 °C.
On to `Cc1nc(NC(=O)N2CCC[C@H]2C(N)=O)sc1-c1ccnc(C(C)(C)C(F)(F)F)c1` [Alpelisib (BYL719)], for which the “thermal shift delta Tm” value turned out to be 0.12 °C.
Regarding `O=C(NCCO)c1cccc(-c2cc(Nc3ccc(OC(F)(F)F)cc3)ncn2)c1`, the “thermal shift delta Tm” value turned out to be 0.88 °C.
Regarding `C[C@@H](Nc1cc(F)cc(F)c1)c1cc(C(=O)N(C)C)cc2c(=O)cc(N3CCOCC3)oc12`, the “thermal shift delta Tm” value was found to be 0.36 °C.
In the case of `C[C@@H]1COCCN1c1cc(=O)n2c(n1)N(Cc1cncc(Cl)c1)[C@H](C(F)(F)F)CC2`, the “thermal shift delta Tm” value came out at 0.35 °C.
For `CNc1nc(-c2ccc3c(N)n[nH]c3c2)cc(N2C[C@@H](C(=O)NC3CCCCC3)CC[C@H]2C)n1` the value was -0.04 °C.
Under `COc1cc(N2CCC(N(C)C)CC2)ccc1Nc1ncc(Cl)c(Nc2ccccc2P(C)(C)=O)n1` stands 1.45 °C.
Take `CN1CCN(c2ccc3nc(-c4c(N)c5c(F)cccc5[nH]c4=O)[nH]c3c2)CC1` [Dovitinib (TKI258) Lactate]: the “thermal shift delta Tm” value came out at 7.49 °C.
Turning to `N#C/C(=C(/N)Sc1ccc(N)cc1)c1ccccc1C(F)(F)F`, the “thermal shift delta Tm” value is -0.57 °C.
On to `Cc1c(C(=O)N2CCOc3ccc(-c4ccc(N)nc4)cc3C2)ccc(S(C)(=O)=O)c1F`, for which the “thermal shift delta Tm” value came to 0.21 °C.
For `CCOc1cc2ncc(C#N)c(Nc3ccc(F)c(Cl)c3)c2cc1NC(=O)/C=C/CN(C)C` [Pelitinib (EKB-569)], the “thermal shift delta Tm” value was 0.12 °C.
For the molecule `Oc1ccc(Nc2nc(-c3ccc(Cl)cc3)cs2)cc1`, the “thermal shift delta Tm” value stood at 0.86 °C.
As to `O=C(Nc1ccccc1C(=O)NC1CCCCNC1=O)c1cc2ccccc2s1` (configuration not stated), the “thermal shift delta Tm” value was 0.41 °C.
As to `CC(C)c1c2cc(-c3ccnc(NC4CCC(NC5CCOCC5)CC4)n3)ccc2nn1C` (configuration not stated), the “thermal shift delta Tm” value is 0.46 °C.
Under `NCC(=O)Nc1ccc(-n2nc(C(F)(F)F)cc2-c2ccc3c(ccc4ccccc43)c2)cc1` stands -0.53 °C; under `Cc1cc(NC(=O)c2cccc(NC(=O)/C=C/CN(C)C)c2)ccc1Nc1nccc(-c2cccnc2)n1`, 0.69 °C.
In the case of `N#Cc1ccc2ncnc(NCCc3ccccc3)c2c1` [Senexin A], the “thermal shift delta Tm” value amounted to 0.38 °C.
On to `CCOc1cn(-c2ccc(F)cc2C)nc1C(=O)Nc1ccc(Oc2ccnc3cc(OC)c(OC)cc23)c(F)c1`, for which the “thermal shift delta Tm” value was determined as 0.43 °C.
On to `Fc1ccc2[nH]ccc2c1-c1nc(N2CCOCC2)c2sc(CN3CCN(CC4CC4)CC3)cc2n1`, for which the “thermal shift delta Tm” value was found to be 0.95 °C.
In the case of `COc1cccc2cc(-c3nc([C@H]4CC[C@H](C(=O)O)CC4)n4ncnc(N)c34)[nH]c12`, the “thermal shift delta Tm” value was 1.05 °C.
On to `N#Cc1cnc(Nc2cc(NC[C@H]3CNCCO3)c(C(F)(F)F)cn2)cn1`, for which the “thermal shift delta Tm” value came out at 0.67 °C.
Turning to `O=C(NOCCO)c1ccc2cncn2c1Nc1ccc(I)cc1F`, the “thermal shift delta Tm” value was -0.68 °C.
For the molecule `COc1cc2c(Nc3ccc(NC(=O)c4ccccc4)cc3)ncnc2cc1OCCCN1CCOCC1`, the “thermal shift delta Tm” value is 0.4 °C.
Take `NC(=O)Nc1cc(-c2cccc(F)c2)sc1C(=O)N[C@H]1CCCNC1`: the “thermal shift delta Tm” value amounted to 0.78 °C.
For `CNC(=O)c1ccc(-c2cnc3ncc(Cc4ccc5ncccc5c4)n3n2)cc1F` the value was 0.32 °C.
